# Hits are enriched below; roughly 2.2% of the tested compounds scored in any of these assays.
# GC-A act: GC-A (human) enzyme activation. 370,000 tested, 0.14% active. activation, % at 10 µM. P16066. HEK293 GC-A cells, cGMP TR-FRET, EC30 ANP; 0% at EC30 ANP, 100% saturating ANP; in the data active means activation above about 40%
# PLC-beta3 inh: PLC-beta3 (human) inhibition, primary screen | inhibition, % at 12.2 µM | 370,000 tested, 0.18% active | Purified PLC-beta3, fluorogenic substrate, fluorescence; in the data active means inhibition above about 11%;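 further: 0% = median of compound wells on plate and 100% = full blocker control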
# M18AAP inhibitor: PfM18AAP enzyme inhibition | inhibition, % at 7.35 µM | recombinant PfM18AAP, H-Glu-NHMec fluorogenic cleavage | AID 1822 | 290,000 tested, 1.2% active;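 active means inhibition above the campaign mean inhibition over all tested compounds plus 3 SD, cut at about 28% in these data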;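 further: 0% = plate median of test compound wells and 100% = 2 mM ZnCl2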
# GC-B act: GC-B (human) receptor activation. P20594. HEK293-GC-B cells, CNP EC30, cGMP TR-FRET; 0% at EC30 CNP, 100% saturating CNP. activation, % at 10 µM. 370,000 tested, 0.11% active;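 active means activation at 10 µM reaching about 35% in either raw or pattern-adjusted values, limit read from the data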
# Rce1 inhib: yeast Ras-converting enzyme inhibition. yeast membranes, quenched prenylated peptide cleavage fluorescence. calls only. 290,000 tested, 0.27% active. AID 2563;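 active means fall in fluorescence gain of 50% or more versus controls, with final raw signal at or below 3038400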;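 further: plate controls were neutral control wells for no effect and wells lacking membranes for full effect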
# Target sequence (Q03530 whole entry, looked up): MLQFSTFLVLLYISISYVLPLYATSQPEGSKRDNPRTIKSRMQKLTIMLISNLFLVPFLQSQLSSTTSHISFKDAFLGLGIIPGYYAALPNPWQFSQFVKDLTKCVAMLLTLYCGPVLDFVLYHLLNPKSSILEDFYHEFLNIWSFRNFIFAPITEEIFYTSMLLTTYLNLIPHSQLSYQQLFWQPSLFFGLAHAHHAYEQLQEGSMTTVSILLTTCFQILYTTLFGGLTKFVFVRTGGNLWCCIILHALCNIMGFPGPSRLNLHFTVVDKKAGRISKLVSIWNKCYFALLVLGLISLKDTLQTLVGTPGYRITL
# PLC-gamma1 inh: inhibitors of human phospholipase C gamma1 | P19174 | purified PLC-gamma1, fluorogenic substrate, fluorescence | inhibition, % at 12.2 µM | 370,000 tested, 0.84% active | AID 720700
# PLCg1 ctr: inhibits human PLC-gamma1 in PLC-beta3 counter-screen; shares compounds with PLC-gamma1 inh; inhibition, % at 12.3 µM; 3,300 tested, 3.1% active; purified PLC-gamma1, fluorogenic substrate, fluorescence
# PLCbeta3 conf: confirmation of human PLC-beta3 inhibitors | inhibition, % at 12.3 µM | shares compounds with PLC-gamma1 inh | purified PLC-beta3, fluorogenic substrate fluorescence | 3,300 tested, 1% active | AID 743261; in the data active means inhibition above about 11%
# Numbers without * were called inactive; i = inactive; . = no result given. Unless noted, no stated cut-off is given here; in the data, active means inhibition above about 9.5%; inactive means the rest.
SMILES,GC-A act,PLC-beta3 inh,M18AAP inhibitor,GC-B act,Rce1 inhib,PLC-gamma1 inh,PLCg1 ctr,PLCbeta3 conf
CCN(CC)S(=O)(=O)c1cccc(-c2nnc(SC(C)C(N)=O)n2CCc2ccccc2)c1 (stereo not drawn),-2,2,0,7,i,7,.,.
CC(=O)NC1C(OCCOc2ccc(Cl)cc2C)OC(CO)C(O)C1O (stereo not drawn),5,-4,-4,-5,i,-1,.,.
CCN(CC)C(=S)SCC(=O)c1ccccc1,0,-1,0,4,i,-1,.,.
CCOc1cc(Br)cc(C(c2c(C(=O)O)[nH]c3ccccc23)c2c(C(=O)O)[nH]c3ccccc23)c1O,0,-10,8,-1,i,28*,48*,-4
O=S(=O)(NC1CCCC1)c1ccccc1Br,-2,16*,.,2,i,9,-1,0
O=C(Nc1cccc(S(=O)(=O)Nc2ccc(Cl)cc2)c1)c1ccccn1,-1,-7,.,-5,.,9.7*,-5,-3
O=C(O)c1ccc(CSc2nnnn2-c2ccc(F)cc2)cc1,2,-2,-1,1,i,1,.,.
CCOC(=O)C1(CC2CC2)CCN(S(=O)(=O)C[C@]23CC[C@H](CC2=O)C3(C)C)CC1,-3,5,7,3,i,12*,-1,2
O=C(COC(=O)c1ccc(S(=O)(=O)NCc2ccco2)cc1)Nc1ccccc1,2,-1,.,0,.,1,.,.
Cc1ccc(C)c(S(=O)(=O)c2c(C)cc(C)nc2Cl)c1,2,-5,-1,4,i,-2,.,.
COCCCNC(=O)C[C@H]1C[C@@]2(C(=O)OC)C(=C[C@H](C(C)C)O[C@@H]2C2CC2)N(Cc2ccccc2)C1=O,1,-1,.,-5,.,1,.,.
CCC[C@H]1[C@@H](OC(=O)NCc2ccccc2)CC[C@@]23CCCN2C(=O)CCC[C@@H]13,-20,-11,.,-17,.,1,.,.
Cc1cc(C)c(S(=O)(=O)N2CCCCC2)c(C)c1N(C)S(=O)(=O)c1ccccc1,1,2,-5,1,i,11*,-3,3
CCCC[C@@H](CCCc1ccc(F)cc1)CCC(=O)N(c1ccccc1)c1ccccc1,5,0,.,6,.,-2,.,.
CC(/C=C/C(=O)c1ccc(C)cc1)=C\c1ccccc1,-2,8,2,-1,i,10*,-2,-3
COc1ccc(S(=O)(=O)N(CCc2ccccc2)CC(=O)NC(C)C)cc1,-5,2,-5,-2,i,11*,-5,1
O=C(O)C1CCCCN1C(=O)c1ccc(S(=O)(=O)N2CCCC2)cc1 (stereo not drawn),4,1,.,0,.,9.7*,-3,0
O=C(CN1C(=O)/C(=C/c2ccco2)SC1=S)Nc1ccc(C(=O)O)c(O)c1,-2,-13,47*,-2,i,58*,40*,-13
C=CCOC(=O)N1CCN(C(=O)c2ccc3c(c2)nc(C)n3C2CCCC2)CC1,0,-1,.,0,.,4,.,.
CC1C(=O)Nc2ccccc2N1C(=O)c1cccc(C(F)(F)F)c1 (stereo not drawn),-17,-3,-3,2,i,13*,-4,1
Cc1ccc(NC(=O)/C(C#N)=C/c2ccsc2)c(C)c1,-5,11*,4,0,i,5,-7,-3
O=C(CN1CCCC1)NCC12CC3CC(CC(C3)C1)C2,4,8,-6,0,i,11*,-1,1
Cn1nc(SCC(=O)O)sc1=S,1,-1,5,-7,i,0,.,.
O=S1(=O)CCN(CCc2ccccc2)CC1,0,12*,.,6,.,6,-8,-12
Cc1ccccc1N1CCN(CCCN2C(=O)CC(=C(c3ccccc3)c3ccccc3)C2=O)CC1,-3,-4,3,-9,i,8,.,.
SMILES,GC-A act,PLC-beta3 inh,M18AAP inhibitor,GC-B act,Rce1 inhib,PLC-gamma1 inh,PLCg1 ctr,PLCbeta3 conf
COC(=O)C1CN(Cc2cn(Cc3ccc(Cl)cc3)nn2)CCS(=O)(=O)N1Cc1ccc(Cl)cc1 (stereo not drawn),-11,0,.,-15,.,1,.,.
CC(=O)Nc1ccc(S(=O)(=O)NCC(=O)OCC(=O)N2CCc3ccccc32)cc1,1,1,-11,-1,i,13*,-9,-6
Cc1n[nH]c(C)c1NC(=O)CN1CCN(S(=O)(=O)c2ccc(C(F)(F)F)cc2)CC1,4,-4,.,2,.,10*,5,-1
O=C(Nc1cccc(O)c1)c1ccc(S(=O)(=O)N2CCCCCC2)cc1,-5,-2,-4,-3,i,11*,1,-4
Nc1ccc(O)c([N+](=O)[O-])c1,-4,7,.,-7,.,21*,19*,1
Brc1cccc(C2Nc3cccc4cccc(c34)N2)c1,-20,-14,24,1,i,-10,.,.
CC(C)(C)OC(=O)NCc1cc(F)ccc1/C=C/S(=O)(=O)NC1CCCC1,0,4,.,-3,.,9.8*,-2,2
CCCNC(=O)N1[C@@H](CO)[C@H](c2ccc(C3=CCCC3)cc2)[C@@H]1CN(CC)S(=O)(=O)c1ccccc1[N+](=O)[O-],-2,-8,.,4,.,-7,.,.
CCCC1CCC2(CCC(=O)N2CCC#N)CC1 (stereo not drawn),0,-2,.,-8,.,0,.,.
CCOC(=O)CN1NC2(CCCCCCC2)NC1=S,3,-4,14,8,i,-1,.,.
CC(SC(=S)N1CCOCC1)C(=O)O (stereo not drawn),1,2,-4,-5,i,12*,-5,-3
COc1cccc(CNC(=O)C2CCN(Cc3cnn(-c4ccccc4)c3-n3cccc3)CC2)c1,1,5,6,0,i,9.7*,2,-1
CCc1ccc(NC(=O)CCNC(=O)Cn2cnc3ccccc3c2=O)cc1,1,-4,0,4,i,3,.,.
Cc1nnc(N/N=C/c2ccccc2F)n1N,6,1,8,-3,i,12*,-4,-1
CCOc1ccc(NC(=O)c2cccc(NC3=NC4CS(=O)(=O)CC4S3)c2)cc1 (stereo not drawn),-3,4,3,-7,i,9.9*,6,2

# Assay outcomes deposited in PubChem BioAssay by several laboratories.
